In the supplement of paper PMC12067093, “Discovery and optimisation of a covalent ligand for TRIM25 and its application to targeted protein ubiquitination” (Chemical Science, 2025):
About 21,000 targets were measured; listed, in parts, are those with the largest changes and a random draw of the rest.

Compound: Cc1cc(ccc1-c1ccccc1)C(=O)N1CCCN(CC1)C(=O)CCl [compound 10]
Assay: probe-labelled cysteine peptide fold change vs DMSO (competition) (log2 fold change); higher = less target engagement (more negative = stronger competition)
Settings: THP-1, incubation time: 4 h
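Also: competitive profiling in live THP-1 cells: cysteine peptides tagged with an iodoacetamide desthiobiotin (IA-DTB) probe, intensity after compound treatment relative to DMSO-treated cells.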

UniProt Q10469, sequence (Q10469 whole entry, looked up): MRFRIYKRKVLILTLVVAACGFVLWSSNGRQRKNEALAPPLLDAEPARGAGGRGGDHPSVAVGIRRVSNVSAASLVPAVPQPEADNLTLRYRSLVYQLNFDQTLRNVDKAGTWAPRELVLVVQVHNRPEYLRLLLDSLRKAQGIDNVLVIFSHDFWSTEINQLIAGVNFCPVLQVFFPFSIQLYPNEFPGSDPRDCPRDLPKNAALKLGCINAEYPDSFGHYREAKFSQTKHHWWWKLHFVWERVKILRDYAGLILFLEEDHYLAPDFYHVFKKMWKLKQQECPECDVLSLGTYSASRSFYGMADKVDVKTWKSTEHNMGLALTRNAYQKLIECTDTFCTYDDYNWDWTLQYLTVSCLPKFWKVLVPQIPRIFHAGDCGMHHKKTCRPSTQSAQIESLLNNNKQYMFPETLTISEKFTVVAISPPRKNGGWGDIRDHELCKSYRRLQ
UniProt Q9UBG0, sequence (Q9UBG0 whole entry, looked up): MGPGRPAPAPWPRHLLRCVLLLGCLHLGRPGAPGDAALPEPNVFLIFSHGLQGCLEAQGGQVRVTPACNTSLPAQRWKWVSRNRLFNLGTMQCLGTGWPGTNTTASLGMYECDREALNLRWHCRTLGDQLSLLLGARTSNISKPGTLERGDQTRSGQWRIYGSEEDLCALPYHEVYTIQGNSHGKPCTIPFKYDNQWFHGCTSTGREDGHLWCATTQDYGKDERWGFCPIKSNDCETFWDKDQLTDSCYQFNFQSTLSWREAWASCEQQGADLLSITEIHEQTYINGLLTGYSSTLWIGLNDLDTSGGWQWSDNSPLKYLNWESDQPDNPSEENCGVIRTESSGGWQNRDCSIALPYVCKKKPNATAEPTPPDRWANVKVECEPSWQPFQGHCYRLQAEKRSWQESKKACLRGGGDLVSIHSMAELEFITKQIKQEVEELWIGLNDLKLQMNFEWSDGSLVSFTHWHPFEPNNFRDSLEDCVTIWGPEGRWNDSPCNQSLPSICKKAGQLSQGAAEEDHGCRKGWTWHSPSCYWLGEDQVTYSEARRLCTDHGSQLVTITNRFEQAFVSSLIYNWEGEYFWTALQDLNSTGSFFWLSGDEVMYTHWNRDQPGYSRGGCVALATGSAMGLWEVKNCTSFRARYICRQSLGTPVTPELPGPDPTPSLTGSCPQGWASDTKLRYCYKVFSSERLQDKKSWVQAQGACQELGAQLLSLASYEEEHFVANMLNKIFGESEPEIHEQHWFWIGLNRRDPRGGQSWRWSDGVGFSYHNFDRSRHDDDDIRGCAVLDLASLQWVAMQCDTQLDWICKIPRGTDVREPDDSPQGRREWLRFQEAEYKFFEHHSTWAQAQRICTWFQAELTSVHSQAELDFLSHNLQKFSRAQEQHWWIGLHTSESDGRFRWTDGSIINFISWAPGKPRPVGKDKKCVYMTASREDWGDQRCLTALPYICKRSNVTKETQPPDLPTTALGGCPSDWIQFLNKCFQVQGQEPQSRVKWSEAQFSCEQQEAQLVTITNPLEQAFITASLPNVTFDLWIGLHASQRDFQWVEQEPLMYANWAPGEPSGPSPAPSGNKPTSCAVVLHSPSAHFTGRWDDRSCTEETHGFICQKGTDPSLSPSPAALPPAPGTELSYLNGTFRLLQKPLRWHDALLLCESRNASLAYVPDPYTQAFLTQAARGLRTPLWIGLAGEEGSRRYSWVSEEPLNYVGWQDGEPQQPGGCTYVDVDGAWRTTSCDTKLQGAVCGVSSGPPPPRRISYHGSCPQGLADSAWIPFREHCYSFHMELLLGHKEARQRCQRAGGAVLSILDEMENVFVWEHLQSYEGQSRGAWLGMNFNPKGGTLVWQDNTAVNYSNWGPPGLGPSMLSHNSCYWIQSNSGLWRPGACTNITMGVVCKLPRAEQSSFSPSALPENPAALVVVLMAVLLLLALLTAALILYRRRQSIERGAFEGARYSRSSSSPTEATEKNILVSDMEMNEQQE
UniProt Q9HCC0, sequence (Q9HCC0 whole entry, looked up): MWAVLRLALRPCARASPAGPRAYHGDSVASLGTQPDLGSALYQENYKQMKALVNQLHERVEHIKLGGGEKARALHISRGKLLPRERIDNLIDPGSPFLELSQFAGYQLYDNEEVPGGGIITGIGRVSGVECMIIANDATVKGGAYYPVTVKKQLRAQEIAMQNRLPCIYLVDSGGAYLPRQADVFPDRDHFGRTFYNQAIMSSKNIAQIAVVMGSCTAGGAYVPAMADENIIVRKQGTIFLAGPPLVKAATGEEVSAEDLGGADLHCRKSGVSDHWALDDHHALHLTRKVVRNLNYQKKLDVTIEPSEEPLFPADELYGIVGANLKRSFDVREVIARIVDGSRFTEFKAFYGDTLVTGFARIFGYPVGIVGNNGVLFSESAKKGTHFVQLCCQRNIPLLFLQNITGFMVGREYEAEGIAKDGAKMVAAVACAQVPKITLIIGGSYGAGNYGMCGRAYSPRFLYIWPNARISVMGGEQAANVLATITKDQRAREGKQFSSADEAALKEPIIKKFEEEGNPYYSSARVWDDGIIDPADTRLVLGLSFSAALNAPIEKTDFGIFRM
UniProt Q99707, sequence (Q99707 whole entry, looked up): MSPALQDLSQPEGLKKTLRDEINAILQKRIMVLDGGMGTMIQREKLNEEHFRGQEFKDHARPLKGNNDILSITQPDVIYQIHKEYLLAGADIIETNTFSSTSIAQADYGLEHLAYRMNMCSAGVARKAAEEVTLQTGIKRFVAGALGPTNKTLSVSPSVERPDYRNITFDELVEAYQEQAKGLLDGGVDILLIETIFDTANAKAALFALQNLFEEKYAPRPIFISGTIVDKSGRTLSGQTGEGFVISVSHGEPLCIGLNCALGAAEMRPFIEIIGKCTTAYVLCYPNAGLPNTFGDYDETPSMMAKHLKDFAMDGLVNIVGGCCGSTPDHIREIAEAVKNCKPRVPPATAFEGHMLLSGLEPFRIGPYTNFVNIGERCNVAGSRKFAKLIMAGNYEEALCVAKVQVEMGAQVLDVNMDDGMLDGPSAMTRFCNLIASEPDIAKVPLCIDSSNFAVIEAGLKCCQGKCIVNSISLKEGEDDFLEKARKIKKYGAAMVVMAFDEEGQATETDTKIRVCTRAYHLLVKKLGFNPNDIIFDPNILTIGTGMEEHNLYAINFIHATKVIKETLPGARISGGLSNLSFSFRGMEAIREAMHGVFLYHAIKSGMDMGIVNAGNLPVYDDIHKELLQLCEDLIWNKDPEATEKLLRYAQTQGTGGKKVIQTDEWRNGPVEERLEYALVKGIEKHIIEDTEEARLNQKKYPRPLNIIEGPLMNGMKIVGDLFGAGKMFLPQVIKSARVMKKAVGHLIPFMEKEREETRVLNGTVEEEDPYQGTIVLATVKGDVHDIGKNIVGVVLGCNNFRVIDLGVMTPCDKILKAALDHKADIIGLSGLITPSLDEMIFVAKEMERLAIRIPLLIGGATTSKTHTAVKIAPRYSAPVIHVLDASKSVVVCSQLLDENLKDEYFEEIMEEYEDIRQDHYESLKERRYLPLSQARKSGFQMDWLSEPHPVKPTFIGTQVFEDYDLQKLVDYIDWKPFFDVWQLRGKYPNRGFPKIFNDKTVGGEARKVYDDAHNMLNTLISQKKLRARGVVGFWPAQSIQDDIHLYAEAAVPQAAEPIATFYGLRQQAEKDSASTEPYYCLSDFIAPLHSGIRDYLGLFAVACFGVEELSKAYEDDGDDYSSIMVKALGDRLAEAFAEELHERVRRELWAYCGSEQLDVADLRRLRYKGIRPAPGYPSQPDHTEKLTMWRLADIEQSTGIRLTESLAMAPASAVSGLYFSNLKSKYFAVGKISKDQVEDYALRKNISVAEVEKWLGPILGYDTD
UniProt Q66K74, sequence (Q66K74 whole entry, looked up): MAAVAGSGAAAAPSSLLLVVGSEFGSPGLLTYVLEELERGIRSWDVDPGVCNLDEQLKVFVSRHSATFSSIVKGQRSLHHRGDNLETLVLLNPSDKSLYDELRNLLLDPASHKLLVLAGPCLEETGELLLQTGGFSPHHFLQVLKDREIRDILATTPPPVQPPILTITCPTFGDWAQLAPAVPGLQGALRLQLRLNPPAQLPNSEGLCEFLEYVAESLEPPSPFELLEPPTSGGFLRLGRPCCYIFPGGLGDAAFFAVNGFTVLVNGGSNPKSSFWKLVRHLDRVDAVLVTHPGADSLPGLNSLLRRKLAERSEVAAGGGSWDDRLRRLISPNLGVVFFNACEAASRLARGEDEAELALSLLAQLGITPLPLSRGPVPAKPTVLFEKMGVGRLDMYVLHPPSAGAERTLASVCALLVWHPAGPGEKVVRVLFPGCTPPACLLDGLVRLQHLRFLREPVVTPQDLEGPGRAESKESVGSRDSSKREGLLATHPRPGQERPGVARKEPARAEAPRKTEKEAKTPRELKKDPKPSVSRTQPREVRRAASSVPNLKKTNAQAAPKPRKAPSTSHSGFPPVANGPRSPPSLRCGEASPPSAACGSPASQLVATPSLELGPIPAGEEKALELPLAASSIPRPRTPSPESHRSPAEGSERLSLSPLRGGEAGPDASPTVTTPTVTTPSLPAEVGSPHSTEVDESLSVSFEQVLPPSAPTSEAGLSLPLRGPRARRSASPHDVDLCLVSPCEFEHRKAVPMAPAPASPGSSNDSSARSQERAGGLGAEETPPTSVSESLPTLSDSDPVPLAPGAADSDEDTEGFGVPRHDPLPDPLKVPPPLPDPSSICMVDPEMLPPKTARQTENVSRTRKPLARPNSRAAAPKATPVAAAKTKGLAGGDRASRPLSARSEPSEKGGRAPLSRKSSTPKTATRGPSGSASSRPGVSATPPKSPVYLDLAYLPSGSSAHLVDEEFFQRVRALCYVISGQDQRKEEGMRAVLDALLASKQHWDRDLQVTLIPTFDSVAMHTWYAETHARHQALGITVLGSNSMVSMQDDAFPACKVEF
UniProt O75608, sequence (O75608 whole entry, looked up): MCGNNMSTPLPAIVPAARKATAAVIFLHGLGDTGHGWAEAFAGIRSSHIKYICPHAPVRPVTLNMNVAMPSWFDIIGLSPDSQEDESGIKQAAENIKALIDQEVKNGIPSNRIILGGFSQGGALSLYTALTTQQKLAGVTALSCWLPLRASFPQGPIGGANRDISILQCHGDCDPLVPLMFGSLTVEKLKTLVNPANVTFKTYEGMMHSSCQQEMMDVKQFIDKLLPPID

With “MUT_P22033_560_CTVGEITDALK (UniProt P22033)” the “probe-labelled cysteine peptide fold change” value (10 µM) was 0.0307 and the “probe-labelled cysteine peptide fold change” value (50 µM) was 0.0797.

With “MAP1S_Q66K74_435+440_VLFPGCTPPACLLDGLVR (UniProt Q66K74)” the “probe-labelled cysteine peptide fold change” value (10 µM) was -0.0708 and the “probe-labelled cysteine peptide fold change” value (50 µM) was -0.133.

With “MRPL42_Q9Y6G3_45_STYSPLPDDYNCNVELALTSDGR (UniProt Q9Y6G3)” the “probe-labelled cysteine peptide fold change” value (10 µM) was 0.0794 and the “probe-labelled cysteine peptide fold change” value (50 µM) was -0.1.

“MAP2K2_P36507_384_SEVEEVDFAGWLCK (UniProt P36507)” was tested, and the “probe-labelled cysteine peptide fold change” value (10 µM) was 0.0856 and the “probe-labelled cysteine peptide fold change” value (50 µM) was 0.0969.

For “LIMS1_P48059_240+252_GLAYCETHYNQLFGDVCFHCNR (UniProt P48059)”, the “probe-labelled cysteine peptide fold change” value (10 µM) was 0.0277 and the “probe-labelled cysteine peptide fold change” value (50 µM) was 0.118.

In the case of “MEFV_O15553_375_KSPGSLSPQPLPQCK (UniProt O15553)”, the “probe-labelled cysteine peptide fold change” value (10 µM) is reported as -0.229 and the “probe-labelled cysteine peptide fold change” value (50 µM) is reported as -1.2.

“LUC7L3_O95232_40+43_YYLCGFCPAELFTNTR (UniProt O95232)” was tested, and the “probe-labelled cysteine peptide fold change” value (10 µM) was 0.232 and the “probe-labelled cysteine peptide fold change” value (50 µM) was -0.733.

For “MYCBP2_O75592_4318_QVFKEEEEAIKVDLHEGCGR (UniProt O75592)”, the “probe-labelled cysteine peptide fold change” value (10 µM) was -0.166 and the “probe-labelled cysteine peptide fold change” value (50 µM) was -0.439.

For “MGAT2_Q10469_378_IFHAGDCGMHHK (UniProt Q10469)”, the “probe-labelled cysteine peptide fold change” value (10 µM) was -0.125 and the “probe-labelled cysteine peptide fold change” value (50 µM) was -0.149.

For “MCM6_Q14566_158_THPVHPELVSGTFLCLDCQTVIRDVEQQFK (UniProt Q14566)”, the “probe-labelled cysteine peptide fold change” value (10 µM) was 0.0358 and the “probe-labelled cysteine peptide fold change” value (50 µM) was -0.522.

“MCCC2_Q9HCC0_267_AATGEEVSAEDLGGADLHCRK (UniProt Q9HCC0)” was tested, and the “probe-labelled cysteine peptide fold change” value (10 µM) was -0.591 and the “probe-labelled cysteine peptide fold change” value (50 µM) was -1.49.

With “MRPL44_Q9H9J2_96_TAFVNSCYIK (UniProt Q9H9J2)” the “probe-labelled cysteine peptide fold change” value (10 µM) was -0.0364 and the “probe-labelled cysteine peptide fold change” value (50 µM) was -0.21.

In the case of “MMP14_P50281_574_RLLYCQR (UniProt P50281)”, the “probe-labelled cysteine peptide fold change” value (10 µM) is reported as -0.276 and the “probe-labelled cysteine peptide fold change” value (50 µM) is reported as -0.518.

“MRC2_Q9UBG0_1234_TTSCDTK (UniProt Q9UBG0)” was tested, and the “probe-labelled cysteine peptide fold change” value (10 µM) was -0.27 and the “probe-labelled cysteine peptide fold change” value (50 µM) was -0.499.

For “MBTD1_Q05BQ5_288_VSESMQYPFKPCMR (UniProt Q05BQ5)”, the “probe-labelled cysteine peptide fold change” value (10 µM) was 0.00855 and the “probe-labelled cysteine peptide fold change” value (50 µM) was 0.00392.

For “MCTS1_Q9ULC4_144_QHALCVGVMK (UniProt Q9ULC4)”, the “probe-labelled cysteine peptide fold change” value (10 µM) was 0.104 and the “probe-labelled cysteine peptide fold change” value (50 µM) was -0.154.

“MTR_Q99707_798_NIVGVVLGCNNFR (UniProt Q99707)” was tested, and the “probe-labelled cysteine peptide fold change” value (10 µM) was 0.00546 and the “probe-labelled cysteine peptide fold change” value (50 µM) was -0.26.

“LRPPRC_P42704_380_EDGPSVFGSFFLQHCVTMNTPVEK (UniProt P42704)” was tested, and the “probe-labelled cysteine peptide fold change” value (10 µM) was 0.0471 and the “probe-labelled cysteine peptide fold change” value (50 µM) was 0.322.

In the case of “MORC3_Q14149_15_LSALCPK (UniProt Q14149)”, the “probe-labelled cysteine peptide fold change” value (10 µM) is reported as -0.27 and the “probe-labelled cysteine peptide fold change” value (50 µM) is reported as -1.37.

For “LYPLA1_O75608_144_LAGVTALSCWLPLR (UniProt O75608)”, the “probe-labelled cysteine peptide fold change” value (10 µM) was 0.21 and the “probe-labelled cysteine peptide fold change” value (50 µM) was 0.0595.

In the case of “MRPL53_Q96EL3_21_VQFCPFEK (UniProt Q96EL3)”, the “probe-labelled cysteine peptide fold change” value (10 µM) is reported as 0.0106 and the “probe-labelled cysteine peptide fold change” value (50 µM) is reported as -0.103.

In the case of “MSH6_P52701_687_SELALSALGGCVFYLK (UniProt P52701)”, the “probe-labelled cysteine peptide fold change” value (10 µM) is reported as 0.05 and the “probe-labelled cysteine peptide fold change” value (50 µM) is reported as 0.296.

With “MCM2_P49736_661_FDILCVVR (UniProt P49736)” the “probe-labelled cysteine peptide fold change” value (10 µM) was 0.242 and the “probe-labelled cysteine peptide fold change” value (50 µM) was 0.398.
